Experimental data from PubChem BioAssay AID1439 (NMMLSC, 2008).
Hit rate of the full screen: of about 220,000 compounds, about 770 (0.35%) were called active. Not shown: some 15% with an inconclusive outcome. The sample holds actives, similar compounds and a random draw of the others, so the mix is not that of the screen. Rule as the data show it: active = binding response below about 49% or above about 150%; inconclusive = no clear call, values can overlap the other calls; inactive = in between.

biological target: Guanine nucleotide-binding protein G(o) subunit alpha (Homo sapiens) (UniProt P09471); assay: compounds changing RGS7 association with Galphao – biochemical, multiplexed bead flow cytometry, primary screen (AID 1439); details: at 10 µM, actives lie on both sides;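 also: fluorescent Galphao held in activated GDP-AlF4 state binding bead-coupled RGS7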
Sequence (P09471 whole entry, looked up): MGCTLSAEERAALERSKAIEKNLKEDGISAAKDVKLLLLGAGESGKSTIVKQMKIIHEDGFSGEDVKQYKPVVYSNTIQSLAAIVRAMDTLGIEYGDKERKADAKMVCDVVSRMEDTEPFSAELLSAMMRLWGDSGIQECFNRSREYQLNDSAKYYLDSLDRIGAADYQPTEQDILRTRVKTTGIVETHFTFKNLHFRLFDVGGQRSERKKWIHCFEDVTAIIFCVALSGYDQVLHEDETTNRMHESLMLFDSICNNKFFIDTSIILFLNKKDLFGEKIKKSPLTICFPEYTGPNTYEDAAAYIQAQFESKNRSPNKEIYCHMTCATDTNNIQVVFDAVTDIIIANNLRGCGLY

Structure (SMILES)	binding response (% of control)
CC(=O)Nc1ccc(/C=N/NC(=O)c2cccs2)cc1	99.9% (inactive)
COc1cccc(C2c3[nH]c4ccccc4c3CCN2Cc2cccc(C)n2)c1 (configuration not stated)	102% (inactive)
C=CCn1c(Cn2nnc3ccccc32)nnc1SCC(=O)N/N=C/c1cc(Br)cc(OC)c1O	-19.4% [inhibitor] (active)
COC(=O)CN1C(=O)N/C(=C/c2ccc(OC)c(C)c2OC)C1=O	103% (inactive)
C/C(=N\NC(=O)c1cccc(N2CCCC2=O)c1)c1ccc(N)cc1	102% (inactive)
CCN1CCN(Cc2c(O)ccc3c(=O)c(-c4ccc(OC)c(OC)c4)c(C(F)(F)F)oc23)CC1	97.2% (inactive)
CN1CCNC(=O)C1CC(=O)NCCC1=CCCCC1 (configuration not stated)	96.7% (inactive)
COc1cc(OC)nc(NC(=O)CCl)n1	100% (inactive)
Cc1ccc(Cn2ccc(NC(=O)C3C4CCC(C4)C3C(=O)O)n2)cc1 (configuration not stated)	99.7% (inactive)
COCCCN1C(=O)C(=O)/C(=C(/O)c2ccc3c(c2)CC(C)O3)C1c1cccnc1 (configuration not stated)	93.5% (inactive)
Cc1cc(C)cc(N(C(C)C(=O)Nc2c(C)n(C)n(-c3ccccc3)c2=O)S(C)(=O)=O)c1 (configuration not stated)	101% (inactive)
Cc1c(CN2CCCC(C(=O)c3cccc(Cl)c3)C2)c(=O)n(-c2ccccc2)n1C (configuration not stated)	230% (active)
CCN(CC)CCOC(=O)c1ccc(NC(=O)CNC(=O)c2ccccc2)cc1	98.5% (inactive)
Cc1cc(C2=NNC(=Nc3ccc(S(=O)(=O)N4CCOCC4)cc3)SC2)c(C)n1CC1CCCO1 (configuration not stated)	104% (inactive)
O=C(NCC1COc2ccccc2O1)C1(c2ccccc2)CCCC1 (configuration not stated)	103% (inactive)
O=C(Nc1ccccc1Cl)c1ccccc1S(=O)(=O)c1ccccc1[N+](=O)[O-]	90.2% (inactive)
CSc1ccc(CN2C(=O)NC3(CCCCCC3)C2=O)cc1	219% (active)
CCC(=O)N1CCC(C(N)=O)(N2CCCCC2)CC1	161% (active)
COc1ccc(N2C(=O)/C(=C\c3ccco3)N=C2SCC(N)=O)cc1Cl	93.9% (inactive)
COc1ccc(C2=NOC(COC(=O)c3ccc4ccccc4n3)C2)cc1 (configuration not stated)	97% (inactive)
CCOC(=O)C1Sc2[nH]c(=O)sc2C(c2ccc(Cl)cc2)C1C(=O)OCC (configuration not stated)	-17.7% [inhibitor] (active)
CN(CC(=O)NC1CCCCC1)S(=O)(=O)c1ccc(Br)s1	99.1% (inactive)
CN1CCN(S(=O)(=O)c2ccc(N3CCN(S(=O)(=O)c4cccs4)CC3)nc2)CC1	95.4% (inactive)

Structure (SMILES)	binding response (% of control)
CC(C)CC(=O)N1CCC(O)(CS(=O)(=O)Cc2ccccc2)CC1	103% (inactive)
Cc1ccc(NC(=O)NCC(c2cccnc2)N2CCOCC2)cc1 (configuration not stated)	100% (inactive)
O=C(Nc1ccn(Cc2ccc(F)cc2)n1)c1ccncc1	100% (inactive)
Clc1ccc(C2CC(c3cccs3)n3ncnc3N2)cc1Cl (configuration not stated)	99.3% (inactive)
Cc1c(C(=O)Nc2ccccc2)sc2nc3n(c(=O)c12)CCCCC3	94.2% (inactive)
NC(=O)CSc1c[nH]c2ccccc12	25.2% [inhibitor] (active)
Cn1c(=NC(=O)c2ccco2)sc2cccc(F)c21	103% (inactive)
O=C(CN1CCCCC1)N1c2ccccc2Sc2ccc(C(F)(F)F)cc21	27.5% [inhibitor] (active)
COc1ccccc1C(=O)n1nc(-c2ccccc2)nc1N	100% (inactive)
COc1ccc(/C(O)=C2\C(=O)C(=O)N(Cc3ccco3)C2c2ccc(OC)cc2OC)cc1 (configuration not stated)	98.7% (inactive)
Cc1cc(C)n2nc(SCC(=O)NC(=O)NCc3ccco3)nc2n1	102% (inactive)
O=C(COC(=O)CCc1ccc(S(=O)(=O)N2CCOCC2)cc1)Nc1cccc(Cl)c1	99.8% (inactive)
CCOC(=O)C1=NOC(Cn2cc(C(C)=O)c(=O)[nH]c2=O)C1 (configuration not stated)	100% (inactive)
CC(C)CC(CC(C)C)=NNC(=O)c1ccc(CSc2nncn2C)cc1	99.5% (inactive)
COc1cccc(C(=O)NNC(=O)c2ccccc2Br)c1	99% (inactive)
O=C(C1CCN(C2CCN(Cc3ccc4cc(F)ccc4n3)CC2)CC1)N1CCCC1	106% (inactive)
Cc1c(NC(=O)c2coc(=O)c(Br)c2)c(=O)n(-c2ccccc2)n1C	101% (inactive)
FC(F)Oc1ccccc1C1CC(c2ccc(Br)s2)Nc2ncnn21 (configuration not stated)	163% (active)
CN(C)c1ccc2c(=O)[nH][nH]c(=O)c2c1	104% (inactive)
COCCn1c(C)cc(C(=O)COC(=O)/C=C/c2cccc(OC)c2)c1C	92.8% (inactive)
Cc1cccc(C)c1NC(=O)Nc1ccccc1-n1ccnc1	99.6% (inactive)
COc1cc(OC)cc(C(=O)NCCSCc2ccco2)c1	98.2% (inactive)
CC(=O)c1ccc(NC(=O)C(C)N(C)CC(=O)Nc2ccccc2Cl)cc1 (configuration not stated)	98.2% (inactive)

Structure (SMILES)	binding response (% of control)
CN1C(=O)/C(=C/c2ccc(C(=O)NC3CCCC3)cc2)Oc2ccccc21	98.8% (inactive)
CCC(C)CN1CCC(CO)(Cc2ccccc2Cl)CC1 (configuration not stated)	103% (inactive)
COC(=O)CNC(=O)c1ccc(OC2CCN(C(=O)C3CC3)CC2)cc1	105% (inactive)
COc1ccc(C(=O)CSc2nc(C)cc(C)n2)cc1[N+](=O)[O-]	103% (inactive)
O=C(CC1SC(=Nc2ccccc2F)N(CCN2CCOCC2)C1=O)Nc1ccc(F)cc1F (configuration not stated)	87% (inactive)
CC1=CC=CC2=N/C(=N\S(=O)(=O)c3ccc(F)cc3F)c3ccccc3CN12	101% (inactive)
Cc1ccc(Cn2ccc(NC(=O)c3cc(C(C)C)on3)n2)cc1	43.9% [inhibitor] (active)
CN(CCc1ccccn1)C(=O)CCC1CCCN(Cc2ccccc2OC(F)F)C1 (configuration not stated)	102% (inactive)
O=C(O)CCCCCNc1ncnc2ccc(Br)cc12	91.8% (inactive)
CCOC(=O)c1nc(C)n(-c2ccc(Cl)cc2Cl)n1	102% (inactive)
Cc1cc2nc(C)n(CCCNC(=O)Nc3ccccc3)c2cc1C	180% (active)
COc1cccc2c1OCC(CN1CCN(C3CCCCC3)C(CCO)C1)=C2 (configuration not stated)	103% (inactive)
OCCC1CN(Cc2ccccc2-c2ccco2)CCN1Cc1ccsc1 (configuration not stated)	95.9% (inactive)
COc1cc(CCC(=O)OCC(=O)Nc2cccc(S(N)(=O)=O)c2)cc(OC)c1OC	91.7% (inactive)
N#Cc1nc(COc2ccc(-c3ccccc3)cc2)oc1NCc1cccnc1	202% (active)
COc1ccc(C2CC(c3ccccc3)Nc3ncnn32)cc1 (configuration not stated)	93.2% (inactive)
OCC1(CCc2ccccc2)CCN(Cc2ccc3nsnc3c2)CC1	96.7% (inactive)
COc1cc2c(cc1OC)CN(C(=O)c1cc(=O)c3ccccc3o1)CC2	97.6% (inactive)
Cc1c(C(=O)Nc2ccccc2Cl)oc2ccc(S(=O)(=O)N3CCC4(CC3)OCCO4)cc12	103% (inactive)
CC(C)C(O)C1CCN(Cc2nc(Cc3ccccc3Cl)no2)CC1 (configuration not stated)	101% (inactive)
Cc1ccc(NC(=O)CN2CCCCC2)c2c1CC(C)(C)O2	103% (inactive)
COc1cc(C2/C(=C(\O)c3ccc4c(c3)CC(C)O4)C(=O)C(=O)N2Cc2ccco2)ccc1O (configuration not stated)	17.7% [inhibitor] (active)
Cn1c(=O)c2c(n(Cc3ccccc3)c1=O)NC(=O)C2CC(=O)N1CCc2ccccc2C1 (configuration not stated)	13.5% [inhibitor] (active)

Structure (SMILES)	binding response (% of control)
Cc1nc2cc(NC(=O)NC3CC3)ccc2n1C	99% (inactive)
Cn1c(SCC(=O)N2CCCc3ccccc32)nc2ccccc2c1=O	96.4% (inactive)
Cn1c(CCN2CCCCCC2)nc2cc(NC(=O)Nc3ccccc3)ccc21	106% (inactive)
O=C(NCCCN1CCOCC1)c1ccc([N+](=O)[O-])cc1[N+](=O)[O-]	101% (inactive)
Cc1cc(C)cc(N(CC(=O)Nc2c(C)n(C)n(-c3ccccc3)c2=O)S(C)(=O)=O)c1	-21.3% [inhibitor] (active)
Cc1cccc2c1N(CCOc1ccccc1)C(=O)C2=O	86.4% (inactive)
O=[N+]([O-])c1ccc2c(c1)C(N1CCOCC1)/C(=C/C1(O)CCCCC1)O2 (configuration not stated)	100% (inactive)
CC(C)OCCCNC(=S)N1CCC(C(=O)c2ccc3c(c2)OCCO3)CC1	105% (inactive)
C=CCn1c(=NC(=O)c2ccc(S(=O)(=O)N3CCCC3)cc2)sc2cc(NC(C)=O)ccc21	91.7% (inactive)
CCn1c(=N)n(CC(=O)c2cccc(OC)c2)c2ccccc21	96.8% (inactive)
N/C(=N/O)c1cccn1Cc1ccccc1[N+](=O)[O-]	99.3% (inactive)
CC(OC(=O)c1ccc2ccccc2n1)C(=O)c1ccccc1 (configuration not stated)	104% (inactive)
NC(=O)C1(N2CCCCC2)CCN(C(=S)Nc2ccc(Cl)cc2)CC1	108% (inactive)
Cc1ccc(C(=O)Nc2ccc(C)c(S(=O)(=O)N(C)C)c2)s1	99.1% (inactive)
O=S(=O)(c1ccc(-c2ccccc2)cc1)N1CCCC1	106% (inactive)
CC(C)(C)CN1CCNC(=O)C1CC(=O)NC1Cc2ccccc2C1 (configuration not stated)	85.9% (inactive)
COc1cc2c(cc1OC)CN(C(=O)c1ccc(S(=O)(=O)N3CCCCCC3)cc1)CC2	89.7% (inactive)
CCOC(=O)N1CCN(C(=O)COc2ccc(Cl)cc2C)CC1	102% (inactive)
CCOc1ccccc1NC(=O)c1cc(S(=O)(=O)N2CCC3(CC2)OCCO3)ccc1F	15.2% [inhibitor] (active)
CCCCCCCNc1nc(Cl)nc(NCCO)n1	93.6% (inactive)
CN(C)c1ccc(/C=N/NC(=O)C(O)c2ccc(Br)cc2)cc1 (configuration not stated)	101% (inactive)
CCOCCCNCc1ccc(OCc2ccc(F)cc2)c(OC)c1	103% (inactive)
NS(=O)(=O)c1ccc(NC(=S)NNC(=O)c2cccs2)cc1	109% (inactive)
